From PubChem BioAssay come the findings set out here.

Structures are written as SMILES. Calls of active or inactive are those of the source. Unless noted, the rule behind the calls is not given here.

For experiment [1], the system named is Aerobactin synthetase IucA (Klebsiella pneumoniae). The experiment in a line: inhibition of K. pneumoniae IucA enzyme – biochemical, Tocris library, absorbance (AID 1345561).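 Note: 100% = enzyme without compound and 0% = no enzyme.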 The note with it: purified IucA enzyme assay, absorbance (OD) read-out; stronger effect = lower value;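 tested at 8 µM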.
A short description of experiment [2]: viability loss with induced miR-34 in A549 – imaging, A549 dox-inducible miR-34, nuclei and caspase counts, primary screen (AID 1347080;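 active = compounds whose cell count with miR-34 switched on is under 0.7 times the count with it off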). The note with it: A549 miR-34 inducible, Hoechst nuclei count, 48 h.
Experiment [3] can be described thus: galactose survival enhancers in mitochondrial complex I cybrids – cell-based, galactose medium, ATP luminescence, primary screen (AID 1645843;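 active = z-score of at least 1.8 in each of two replicates, scored against plate mean and spread of sample wells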;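 note: positive z means more ATP and so rescue of galactose-driven cybrid death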). The conditions noted are these: complex I mutant cybrid cells, 72 h, stronger effect = higher value.
Setting [4] is: stronger effect = lower value, cell number ratio, induced over uninduced.
Setting [5] is: measured here: relative caspase fold change +Dox/-Dox.
Where [6] appears, read: measured here: total cells with miR-34 induction, stronger effect = lower value.
[7] abbreviates: measured here: total cells without miR-34 induction.

The term remaining activity denotes the signal under treatment as a percentage of the control signal. Turning to `CC(C)Oc1cccc(-n2c(CCc3c[nH]c4ccc(Br)cc34)nc3ccccc3c2=O)c1`, the remaining activity in experiment [1] was 110% (inactive). Moreover, the fold change in experiment [2] (setting [4]) is 1.07 (inactive); in experiment [2] (setting [5]), 0.884. Also, the cell count in experiment [2] (setting [6]) is 6620; in experiment [2] (setting [7]), 6200. Also, the z-score in experiment [3] is -1.18 (inactive).

`CC(=O)N[C@H](Cc1c[nH]c2ccccc12)C(=O)OCc1cc(C(F)(F)F)cc(C(F)(F)F)c1`: the remaining activity in experiment [1] was 106% (inactive). Further, the fold change in experiment [2] (setting [4]) was 0.923 (inactive); in experiment [2] (setting [5]) it was 0.896. The values for the cell count in experiment [2] (setting [6]) and in experiment [2] (setting [7]) were 8110 and 8790, respectively. Further, in experiment [3], the z-score is -0.035 (inactive).

As for `CCc1cc2c(c(CC)n1)CCC(=O)N2Cc1ccc(-c2ccccc2-c2nn[nH]n2)cc1`, the remaining activity in experiment [1] was 89.1% (inactive). The fold change in experiment [2] (setting [4]) was 0.902 (inactive); in experiment [2] (setting [5]), 0.831. The figures for the cell count in experiment [2] (setting [6]) and in experiment [2] (setting [7]) were 8410 and 9320, respectively. Also, in experiment [3], the z-score was 1.93 (inactive).

Turning to `COC(=O)Nc1ccc2[nH]cc(CCNC(C)=O)c2c1`, the remaining activity in experiment [1] was 121% (inactive). For the same molecule, the fold change in experiment [2] (setting [4]) was 0.99 (inactive); in experiment [2] (setting [5]) it was 0.823. In addition, the cell count amounted to 8200 in experiment [2] (setting [6]) and 8280 in experiment [2] (setting [7]). The z-score in experiment [3] was -0.205 (inactive).

As for `CCS(=O)(=O)N(C)[C@H]1c2cc(C#N)ccc2OC(C)(C)[C@@H]1O` (racemic), the remaining activity in experiment [1] is 119% (inactive). For the same molecule, the figures for the fold change in experiment [2] (setting [4]) and in experiment [2] (setting [5]) were 0.884 (inactive) and 1.36, respectively. For the same molecule, the cell count worked out at 9180 in experiment [2] (setting [6]) and 10400 in experiment [2] (setting [7]). The z-score in experiment [3] was 0.85 (inactive).

With `c1ncc(CC2CCNCC2)[nH]1`, in experiment [1], the remaining activity was 101% (inactive). Also, the fold change is 0.95 (inactive) in experiment [2] (setting [4]) and 0.717 in experiment [2] (setting [5]). The values for the cell count in experiment [2] (setting [6]) and in experiment [2] (setting [7]) were 8900 and 9370, respectively. Further, the z-score in experiment [3] was 0.095 (inactive).

On to `CN=C1C=C2C(=NC=NC2=Nc2cccc(Br)c2)C=N1`, for which the remaining activity in experiment [1] is 82.7% (inactive). Moreover, the fold change in experiment [2] (setting [4]) was 0.699 (active); in experiment [2] (setting [5]), 1.7. The cell count in experiment [2] (setting [6]) stood at 942; in experiment [2] (setting [7]), 1350. Moreover, the z-score in experiment [3] is -0.675 (inactive).

In the case of `O=C(NCCN1CCCCC1)c1ccc(I)cc1`, the remaining activity in experiment [1] is 103% (inactive). The fold change in experiment [2] (setting [4]) is 0.954 (inactive); in experiment [2] (setting [5]) it was 0.747. Also, the values for the cell count in experiment [2] (setting [6]) and in experiment [2] (setting [7]) were 9320 and 9760, respectively. Besides, the z-score in experiment [3] was 0.155 (inactive).

On to `COc1ccc(-c2ccc(=N)n(CCCC(=O)O)n2)cc1`, for which the remaining activity in experiment [1] is 122% (inactive). For the same molecule, the fold change was 0.902 (inactive) in experiment [2] (setting [4]) and 0.531 in experiment [2] (setting [5]). In addition, the cell count in experiment [2] (setting [6]) stood at 8640; in experiment [2] (setting [7]), 9580. Also, the z-score in experiment [3] is -0.295 (inactive).

For `CC1(C)CCC(C)(C)c2cc(C3(c4ccc(C(=O)O)cc4)OCCO3)ccc21`, the remaining activity in experiment [1] is 106% (inactive). Besides, the fold change in experiment [2] (setting [4]) was 0.895 (inactive); in experiment [2] (setting [5]) it was 2.19. In addition, the cell count was determined as 8580 in experiment [2] (setting [6]) and 9580 in experiment [2] (setting [7]). Moreover, the z-score in experiment [3] was 0.95 (inactive).

For `C[C@@H]1O[C@@]2(CS1)CN1CCC2CC1` (racemic), the remaining activity in experiment [1] is 111% (inactive). Also, the results for the fold change in experiment [2] (setting [4]) and in experiment [2] (setting [5]) were 0.892 (inactive) and 1.88, respectively. Moreover, the cell count worked out at 8540 in experiment [2] (setting [6]) and 9570 in experiment [2] (setting [7]). For the same molecule, the z-score in experiment [3] was 0.375 (inactive).

For `CN(C)CCC1(c2ccc(Cl)cc2)Cc2ccccc2C(=O)O1` (centres undefined), the remaining activity in experiment [1] was 122% (inactive). Also, the figures for the fold change in experiment [2] (setting [4]) and in experiment [2] (setting [5]) were 0.975 (inactive) and 1.4, respectively. Also, the cell count in experiment [2] (setting [6]) was determined as 7700; in experiment [2] (setting [7]) it was 7900. The z-score in experiment [3] was -0.195 (inactive).

Take `Cc1c(C(=O)NN2CCOCC2)nn(-c2ccc(Cl)cc2Cl)c1-c1ccc(I)cc1`: in experiment [1], the remaining activity was 115% (inactive). For the same molecule, the fold change is 0.846 (inactive) in experiment [2] (setting [4]) and 0.864 in experiment [2] (setting [5]). For the same molecule, the figures for the cell count in experiment [2] (setting [6]) and in experiment [2] (setting [7]) were 8280 and 9790, respectively. In addition, the z-score in experiment [3] was -0.285 (inactive).

With `Cc1cc(C(=O)O)sc1C(N)C(=O)O` (centres undefined), the remaining activity in experiment [1] was 83.4% (inactive). Moreover, the fold change in experiment [2] (setting [4]) was 0.995 (inactive); in experiment [2] (setting [5]), 1.22. For the same molecule, the cell count in experiment [2] (setting [6]) was 8770; in experiment [2] (setting [7]), 8820. Besides, the z-score in experiment [3] is 0.285 (inactive).

In the case of `CNc1cc(OC)c(C(=O)N[C@@H]2CCN(Cc3ccccc3)[C@@H]2C)cc1Cl` (racemic), the remaining activity in experiment [1] was 104% (inactive). Further, the fold change is 0.926 (inactive) in experiment [2] (setting [4]) and 1.02 in experiment [2] (setting [5]). Moreover, the cell count in experiment [2] (setting [6]) turned out to be 8160; in experiment [2] (setting [7]), 8810. For the same molecule, the z-score in experiment [3] is -0.56 (inactive).

For `COc1ccccc1N1CCN(CCN2C(=O)c3ccccc3C(C)(C)C2=O)CC1`, the remaining activity in experiment [1] is 124% (inactive). Moreover, the fold change in experiment [2] (setting [4]) is 1.04 (inactive); in experiment [2] (setting [5]), 1.01. The cell count was 7580 in experiment [2] (setting [6]) and 7320 in experiment [2] (setting [7]). For the same molecule, the z-score in experiment [3] was -0.455 (inactive).

Consider `O=C(Nc1ccccc1)N[C@H]1C[C@H](C(=O)O)Nc2cc(Cl)cc(Cl)c21`, for which the remaining activity in experiment [1] is 104% (inactive). Also, the fold change is 0.916 (inactive) in experiment [2] (setting [4]) and 0.915 in experiment [2] (setting [5]). Moreover, the figures for the cell count in experiment [2] (setting [6]) and in experiment [2] (setting [7]) were 8670 and 9460, respectively. For the same molecule, the z-score in experiment [3] is 0.995 (inactive).

Take `CN(CC[C@@H](Oc1ccc(-c2ccccc2)cc1)c1ccc(F)cc1)CC(=O)O`: the remaining activity in experiment [1] is 116% (inactive). In addition, the fold change is 0.898 (inactive) in experiment [2] (setting [4]) and 1.24 in experiment [2] (setting [5]). For the same molecule, the cell count stood at 7970 in experiment [2] (setting [6]) and 8870 in experiment [2] (setting [7]). Besides, the z-score in experiment [3] was 0.455 (inactive).

As for `N[C@@H](CC(=O)Nc1ccc(Oc2cc(F)c(F)cc2Br)cc1)C(=O)O`, in experiment [1], the remaining activity is 98.2% (inactive). For the same molecule, the fold change is 0.952 (inactive) in experiment [2] (setting [4]) and 1.1 in experiment [2] (setting [5]). Moreover, the cell count in experiment [2] (setting [6]) turned out to be 7870; in experiment [2] (setting [7]) it was 8270. The z-score in experiment [3] is 0.265 (inactive).
